Source: PubChem BioAssay (NCI)
Values joined by “and” are separate entries in the source; they are usually repeats but may differ in a detail not shown here. Identical values can stand only once. About 83,000 compounds went through this panel and 20% of them were active in at least one assay; those are over-represented in the sample as a whole.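 Results are percent growth after 48 hours of single-concentration exposure. 100 means growth as in untreated cells, lower positive values show inhibition; negative values down to -100 show cell death.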 Active and inactive are the calls of the source. How the source made its calls: active means growth percent below 10; inactive means the rest.

How the values were obtained:
Assay in all cases: NCI-60 one-dose screen, 48 h (100 = growth as untreated, 0 = no growth, -100 = all killed)
Conditions in all cases: 10 µM unless noted
[1] = tested on: HCT-15 colon
[2] = tested on: HT29 colon
[3] = tested on: SNB-75 CNS
[4] = tested on: SNB-19 CNS
[5] = tested on: U251 CNS
[6] = tested on: PC-3 prostate
[7] = tested on: SK-MEL-5 melanoma
[8] = tested on: UACC-62 melanoma
[9] = tested on: LOX IMVI melanoma
[10] = tested on: SK-MEL-28 melanoma
[11] = tested on: SK-MEL-2 melanoma
[12] = tested on: EKVX NSCLC
[13] = tested on: SN12C renal
[14] = tested on: UO-31 renal
[15] = tested on: ACHN renal
[16] = tested on: CAKI-1 renal
[17] = tested on: A498 renal
[18] = tested on: HL-60(TB) leukemia
[19] = tested on: CCRF-CEM leukemia
[20] = tested on: TK-10 renal

Compound | growth [1] | growth [2] | growth [3] | growth [4] | growth [5] | growth [6] | growth [7] | growth [8] | growth [9] | growth [10] | growth [11] | growth [12] | growth [13] | growth [14] | growth [15] | growth [16] | growth [17] | growth [18] | growth [19] | growth [20]
O=C(O)c1ccc(=O)[nH]c1 | 97.5% (inactive) and 103% (inactive) | 109% (inactive) and 97.7% (inactive) | 101% (inactive) and 91.6% (inactive) | 94.4% (inactive) and 102% (inactive) | 97.5% (inactive) and 91% (inactive) | 103% (inactive) and 90.1% (inactive) | 101% (inactive) and 100% (inactive) | 88.7% (inactive) and 98.6% (inactive) | 103% (inactive) and 93.4% (inactive) | 106% (inactive) and 110% (inactive) | 85.4% (inactive) and 102% (inactive) | 111% (inactive) and 98.7% (inactive) | 88.4% (inactive) and 95.5% (inactive) | 92.2% (inactive) and 88% (inactive) | 100% (inactive) and 106% (inactive) | 98.3% (inactive) | 63.4% (inactive) and 107% (inactive) | 109% (inactive) and 102% (inactive) | 106% (inactive) and 95.4% (inactive) | –
COc1cc(C2C3=C(CCCC3=O)N(CCO)c3cc4c(cc32)CCC4)cc(OC)c1OC (stereo unspecified) | 89.2% (inactive) | 71.7% (inactive) | 99.5% (inactive) | 87.3% (inactive) | 88.3% (inactive) | 80.7% (inactive) | 87.1% (inactive) | 67.7% (inactive) | 80.4% (inactive) | 96.9% (inactive) | 76.9% (inactive) | 81.2% (inactive) | 92.6% (inactive) | 67.8% (inactive) | 94.9% (inactive) | 64% (inactive) | 100% (inactive) | – | 20.3% (inactive) | –
COC12CC3C4=CCOC5CC(=O)N6c7ccccc7C1(CCN2C4)C6C53 (stereo unspecified) | 103% (inactive) | 100% (inactive) | 70.1% (inactive) | 116% (inactive) | 93.2% (inactive) | 105% (inactive) | 110% (inactive) | 104% (inactive) | 96.9% (inactive) | 109% (inactive) | 108% (inactive) | 117% (inactive) | 119% (inactive) | 92.7% (inactive) | 113% (inactive) | 102% (inactive) | 94.6% (inactive) | – | 99.7% (inactive) | –
COc1ccc(N)cc1OC | 94.4% (inactive) | 105% (inactive) | 92% (inactive) | 101% (inactive) | 117% (inactive) | 80.1% (inactive) | 107% (inactive) | 97.5% (inactive) | 105% (inactive) | 112% (inactive) | 106% (inactive) | 111% (inactive) | 89.2% (inactive) | 90.5% (inactive) | 100% (inactive) | 99% (inactive) | 100% (inactive) | 114% (inactive) | 98.6% (inactive) | –
Cc1cc[c-]cc1.Fc1c[c-]c(-c2ccccn2)c(F)c1.[Pt+2].c1ccc([PH+](c2ccccc2)c2ccccn2)cc1 | 74.1% (inactive) | 22.9% (inactive) | 22.7% (inactive) | 49.5% (inactive) | 27% (inactive) | 37.4% (inactive) | 77.5% (inactive) | 64.5% (inactive) | 31.2% (inactive) | 39.4% (inactive) | 71.8% (inactive) | 65.3% (inactive) | 52.1% (inactive) | 58.4% (inactive) | 69% (inactive) | 54.7% (inactive) | 82.7% (inactive) | 38.2% (inactive) | 19.9% (inactive) | –
C=CC1CN2CCC1CC2C(O)c1ccnc2ccccc12 (stereo unspecified) | 116% (inactive) | 115% (inactive) | 124% (inactive) | 124% (inactive) | 115% (inactive) | 55.8% (inactive) | 104% (inactive) | 113% (inactive) | 117% (inactive) | 133% (inactive) | -4.22% (active) | 145% (inactive) | 109% (inactive) | 67% (inactive) | 109% (inactive) | 144% (inactive) | 125% (inactive) | 225% (inactive) | 304% (inactive) | –
CN1[C@@H](CC(=O)c2ccccc2)CCC[C@H]1CC(=O)c1ccccc1 | 97.1% (inactive) | 108% (inactive) | 90.6% (inactive) | 98.4% (inactive) | 103% (inactive) | 93% (inactive) | 102% (inactive) | 97.7% (inactive) | 93.8% (inactive) | 103% (inactive) | 42.8% (inactive) | 96.7% (inactive) | 96.6% (inactive) | 83.7% (inactive) | 97.3% (inactive) | 101% (inactive) | 115% (inactive) | 116% (inactive) | 111% (inactive) | –
CNC(=O)Oc1ccc(Cl)cc1SSc1cc(Cl)ccc1OC(=O)NC | 72.7% (inactive) | 106% (inactive) | 86.8% (inactive) | 86.8% (inactive) | 52.7% (inactive) | 73% (inactive) | 43.4% (inactive) | 49.7% (inactive) | 85.8% (inactive) | 82% (inactive) | 77.5% (inactive) | 109% (inactive) | 70.9% (inactive) | 64.6% (inactive) | – | 97.1% (inactive) | 98% (inactive) | – | 50.7% (inactive) | 123% (inactive)
O=[P+](O)c1cccnc1 | 106% (inactive) | 93.7% (inactive) | 94.3% (inactive) | 106% (inactive) | 99.6% (inactive) | 96.7% (inactive) | 102% (inactive) | 103% (inactive) | 98.1% (inactive) | 106% (inactive) | 106% (inactive) | 101% (inactive) | 102% (inactive) | 91.5% (inactive) | – | 102% (inactive) | 111% (inactive) | – | 98.3% (inactive) | 103% (inactive)
N#CC(NC(=O)CCl)=C(Cl)Cl | -21.1% (active) | -49.2% (active) | 66.6% (inactive) | 60.3% (inactive) | 9.19% (active) | 37.7% (inactive) | 25.4% (inactive) | -5.68% (active) | -56.4% (active) | -39.9% (active) | 51.5% (inactive) | -45.3% (active) | 29% (inactive) | -40% (active) | -88.7% (active) | -99.4% (active) | 63.4% (inactive) | -58.3% (active) | -21.9% (active) | –
O=[N+]([O-])c1ccc(OCc2ccc(S(=O)(=O)F)c(Cl)c2)c(Cl)c1 | 84.6% (inactive) | 99.2% (inactive) | 92.8% (inactive) | 108% (inactive) | 107% (inactive) | 91.4% (inactive) | 99.6% (inactive) | 92.6% (inactive) | 93% (inactive) | 119% (inactive) | 88.7% (inactive) | 112% (inactive) | 97.7% (inactive) | 70% (inactive) | – | 102% (inactive) | 95.6% (inactive) | 88.9% (inactive) | 87.9% (inactive) | 102% (inactive)
N#CCCc1ccccc1 | 98.3% (inactive) | 104% (inactive) | 86.3% (inactive) | 97.7% (inactive) | 105% (inactive) | 108% (inactive) | 99.6% (inactive) | 97.2% (inactive) | 102% (inactive) | 108% (inactive) | 121% (inactive) | 103% (inactive) | 103% (inactive) | 85% (inactive) | 98.4% (inactive) | 98.2% (inactive) | – | – | 96.2% (inactive) | 113% (inactive)
O=NN1CCCCC1 | 106% (inactive) | 103% (inactive) | 82.6% (inactive) | 97.8% (inactive) | 111% (inactive) | 110% (inactive) | 106% (inactive) | 97.1% (inactive) | 100% (inactive) | 110% (inactive) | 105% (inactive) | 126% (inactive) | 98.7% (inactive) | 98.8% (inactive) | – | 107% (inactive) | 88.1% (inactive) | 110% (inactive) | 104% (inactive) | 110% (inactive)
CC1=C2[C@H]3OC(=O)[C@@H](C)[C@@H]3CC[C@@]2(C)C=CC1=O | 95.3% (inactive) | 118% (inactive) | 88.3% (inactive) | 110% (inactive) | 101% (inactive) | 50.5% (inactive) | 112% (inactive) | 93% (inactive) | 99.1% (inactive) | 122% (inactive) | -0.59% (active) | 121% (inactive) | 100% (inactive) | 99.2% (inactive) | – | 112% (inactive) | 125% (inactive) | 87.3% (inactive) | 94.6% (inactive) | 107% (inactive)
